This is a sample that favours compounds with a hit; in the whole collection about 5.7% have one here.
Nrf2 inh – Nrf2 qHTS screen for inhibitors; A549 ARE-Fluc reporter, luciferase luminescence, 18-24 h; 2.1% of 360,000 active; AID 504444, 2011; Potency, µM (titrated, usually from 46 µM), without a hit: at the highest dose activity change, negative = inhibition, hits mostly inhibitors; note: potency is the fitted concentration of half-maximal effect; nearly all actives have a fitted effect of over 60% in size
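Reporter: ARE-Fluc in A549. Exposure: 18-24 h, 37 °C, 5% CO2, 5% FBS OPTI-MEM. Readouts: fluorescent cytotoxicity (CellTiter-Fluor), then luminescent Nrf2 signal after BugLite.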
KB-3-1 tox – qHTS assay for MDR1-selective chemotherapeutics: Primary screen using the parental adenocarcinoma cell KB-3-1 | KB-3-1 viability, CellTiter-Glo ATP luminescence, 72 h | Potency, µM (highest dose often 46.1 µM), most hits filed as cytotoxic | 1.4% of 400,000 active; note: potency is the fitted concentration of half-maximal effect; nearly all actives have a fitted effect of over 60% in size
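Screening of KB-3-1 cells (DMEM, 10% FBS, phenol-red free) ran from lowest to highest compound concentration; after 72 h at 37 °C viability was read luminescently and curves fitted.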
KB-V1 cytotox – qHTS assay for MDR1-selective chemotherapeutics: Primary screen using the drug-selected MDR subline cells KB-V1 | Potency, µM (doses to about 46.1 µM), most hits filed as cytotoxic | AID 1347076, 2019 | 3.4% of 400,000 active | KB-V1 MDR cells viability, CellTiter-Glo, 72 h; note: potency is the fitted concentration of half-maximal effect; nearly all actives have a fitted effect of over 60% in size
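Potencies derive from concentration-effect curves fitted to normalized luminescence (CellTiter-Glo) of KB-V1 cells treated for 72 h at 37 degrees C in phenol-red-free DMEM containing 10% FBS.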
PI4K2A inh – qHTS for small molecular inhibitors of PI4K2A. activity change, negative = inhibition, % at 76.9 µM. AID 1346378, 2018. Phosphatidylinositol 4-kinase type 2-alpha (Homo sapiens), Q9BTU6. purified PI4K2A, ADP-Glo luminescence, 1 h; stronger effect = lower value. 0.13% of 420,000 active; in the data active = activity change below about -50%; inconclusive = mostly about -30% to -49%;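 note: -100% = wells without enzyme as full effect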
Target sequence (Q9BTU6 whole entry, looked up): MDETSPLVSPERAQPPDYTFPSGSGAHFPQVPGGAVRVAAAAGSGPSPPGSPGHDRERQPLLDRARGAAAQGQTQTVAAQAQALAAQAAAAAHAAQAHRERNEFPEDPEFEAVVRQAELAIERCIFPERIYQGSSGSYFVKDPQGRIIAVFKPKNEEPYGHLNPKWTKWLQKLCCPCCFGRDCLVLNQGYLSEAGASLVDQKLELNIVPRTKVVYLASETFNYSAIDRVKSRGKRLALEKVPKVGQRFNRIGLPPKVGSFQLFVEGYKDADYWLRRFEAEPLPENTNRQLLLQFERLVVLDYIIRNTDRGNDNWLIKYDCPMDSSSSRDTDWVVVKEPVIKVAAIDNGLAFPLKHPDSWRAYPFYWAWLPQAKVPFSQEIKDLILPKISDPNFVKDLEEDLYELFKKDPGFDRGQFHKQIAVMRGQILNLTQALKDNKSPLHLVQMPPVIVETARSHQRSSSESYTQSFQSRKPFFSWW
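ADP-Glo luminescence measured ADP generated by PI4K2A enzyme (4 ug/mL before mixing) with 1.2 mM PI substrate (pre-mix) and 300 microM ATP (pre-mix). Tris pH7.5 buffer with MgCl2, Triton X-100; 1 h reaction at ambient temperature.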
Giardia killer – Small Molecules that selectively kill Giardia lamblia: qHTS. Giardia lamblia trophozoite viability. activity change, % at 7.66 µM, hits read low. 0.15% of 340,000 active. AID 540267, 2011; in the data active = activity change below about -80%; inconclusive = between about -30% and that limit;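 note: parasites exposed to compound for two days anaerobically before the ATP read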
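Giardia lamblia trophozoites (100 cells/well) were incubated with compounds for 48 h at 37 deg C under anaerobic conditions. Viability was read as ATP content by one-step luminescence after 15-30 min at room temperature.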
A549 tox – Nrf2 qHTS screen for inhibitors: counterscreen for cytotoxicity. A549 ARE-Fluc cells, CellTiter-Fluor viability, 18-24 h. Potency, µM (series often up to 46 µM), without a hit: top-dose activity change, negative = cytotoxicity, usual class: inhibitors. 0.16% of 390,000 active. AID 504648, 2011; note: potency is the fitted concentration of half-maximal effect
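A549 ARE-Fluc cells in 5% FBS OPTI-MEM, 5000 cells/well, rested 2 h then exposed to compounds in concentration-response for 18-24 h at 37 °C. Viability by CellTiter-Fluor fluorescence (Ex 405/Em 525) after 30 min; luciferase luminescence (BugLite, 15 min, RT) read afterwards.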
The depositor's hits bear a star; i = inactive; ? = inconclusive; / = not tested or not shown; [ ] = dose if it differs, or a comment. Unless noted, calls come from the whole dose curve; as a rule, active = well fitted curve in the direction sought with a large enough effect; inconclusive = small, poorly fitted or top-dose-only effect, or another doubt; inactive = no such curve, though single readings can be large; an effect the other way counts as inactive or inconclusive. Unless noted, % is set by controls: 0 for no effect and ±100 for the full control effect.

SMILES	Nrf2 inh	KB-3-1 tox	KB-V1 cytotox	PI4K2A inh	Giardia killer	A549 tox
COc1ccc(S(=O)(=O)Nc2ccccc2N2CCOCC2)cc1OC	0%	i	23µM*	-1	15	10%
CN(Cc1nc(Cc2ccccc2F)no1)Cc1cccc2ncccc12	18µM*	i	?	1	2	-21%
CCc1cccc2c(C(O)(c3c[nH]c4c(CC)cccc34)c3c[nH]c4c(CC)cccc34)c[nH]c12	/	i	i	/	/	/
CCCN1CNc2c(c(=O)[nH]c(=S)n2CCc2ccc(Cl)c(Cl)c2)C1	5%	/	/	/	14	15%
COc1ccc(N2CC(C)Cn3c2nc2c3c(=O)n(Cc3ccccc3)c(=O)n2C)c(OC)c1 (stereo not drawn)	-6%	i	i	-9	35	?
O=C(Nc1ccc(N2C(=O)CC(c3ccccc3)C2=O)c(Cl)c1)c1ccccn1 (stereo not drawn)	/	/	/	-9	/	/
CNC(=S)N/N=C/c1cccc(OCc2ccccc2F)c1	?	?	?	-10	1	-14%
Cc1nn(-c2nc3ccccc3n2Cc2ccccc2)c2c1C(=O)CC(C)(C)C2	/	?	21µM*	5	-3	1%
CCOc1ccc(C(=O)CCC(=O)Nc2ccc(C)c(S(=O)(=O)N3CCCCC3)c2)cc1	?	i	i	-3	7	-1%
O=c1c2ccccc2nc(SCc2nc3ccccc3s2)n1Cc1ccco1	4.6µM*	i	?	3	1	19%[1.84 µM]
C/C(=N\S(=O)(=O)c1ccc(C)cc1)N1CCN(S(=O)(=O)c2ccccc2)C1C(C)C (stereo not drawn)	8%	i	5.8µM*	7	2	-11%
Cc1ccc(Oc2c(C(N)=O)cc([N+](=O)[O-])cc2[N+](=O)[O-])cc1	5.8µM*	21µM*	i	-4	19	4.1µM*
COc1ccc(Br)cc1Cn1nnc(C(=O)Nc2ccc(C)cc2C)c1N	16µM*	?	i	4	/	-25%
Fc1ccc(NC(=S)NNc2ncc(C(F)(F)F)cc2Cl)c(F)c1	?	21µM*	15µM*	-3	10	?
CCc1noc(C)c1C(=O)Oc1ccc(N(C)S(=O)(=O)c2ccc(C)cc2)cc1	?	?	?	-9	9	-6%
Cc1ccc(C(=O)N2c3nc(-c4ccco4)nn3C3(CCCCC3)[C@@H]3CCCC[C@@H]32)cc1	?	/	/	-2	/	0%
O=C(CCS(=O)(=O)c1ccccc1)Nc1ccc(F)cc1Cl	/	/	/	-7	/	/
COC(=O)Cn1c(C(=O)N2CCCC2)cc2c1C[C@H]1CN(C(=O)c3ccccc3)[C@@](Cc3ccc(OC)cc3)(C(=O)OC)[C@@H]21	/	i	?	-5	/	/
CCCc1cc(C(=O)Nc2ccc(C(=O)c3ccccc3)cc2)n(C)n1	21µM*	i	i	5	-6	?
COc1ccc(NC(=O)CSc2nc(-c3cccs3)cc(C(F)(F)F)n2)cc1OC	/	9.2µM*	?	0	/	-14%
COc1cccc(N2CCN(CC(=O)NCc3c(F)cccc3F)CC2)c1	/	/	/	-5	/	/
Cc1cc(-c2ccc(C(C)C)c(S(=O)(=O)N3CCOc4ccccc43)c2)on1	21µM*	?	?	5	2	9%
O=C1C2CC=CCC2C(=O)N1Cc1ccccc1 (stereo not drawn)	13%	i	i	1	4	11%
COc1ccc(-c2c3c(cc(C)[n+]2[O-])oc2ccc(OC)cc23)cc1	?	?	10µM*	3	-16	?
CC(=O)NS(=O)(=O)c1ccc(NC(=O)C(Sc2ccccc2)c2ccccc2)cc1 (stereo not drawn)	/	i	?	-4	-14	-1%
SMILES	Nrf2 inh	KB-3-1 tox	KB-V1 cytotox	PI4K2A inh	Giardia killer	A549 tox
Cc1cccc(OCc2n(CC(=O)OC3CC(C)CCC3C(C)C)c3ccccc3[n+]2C)c1 (stereo not drawn)	-12%	?	?	4	-4	-13%
CCCN1CNc2c(c(=O)[nH]c(=S)n2CCc2ccc(OC)cc2OC)C1	-3%	/	/	/	?	15%
Cc1ccc(OCC(=O)c2cc(C)n(Cc3cccs3)c2C)c([N+](=O)[O-])n1	12µM*	?	?	4	?	-6%
C[C@H](O)[C@@H]1CN2CCc3c([nH]c4c(-c5ccc6c(c5)OCO6)cccc34)[C@@H]2C[C@@H]1N(C)C(=O)c1ccccc1F	/	/	/	2	/	/
Cc1cccc(-c2nsc(SCC(=O)N3CCCC3)n2)c1	?	i	16µM*	-8	-1	2%
O=C(NCCc1c[nH]c2ccccc12)OCc1cn(Cc2cccc(C(F)(F)F)c2)nn1	/	/	/	4	/	/
O=C(Nc1nc(-c2cccc([N+](=O)[O-])c2)cs1)C(c1ccccc1)c1ccccc1	15µM*	?	?	2	-3	?
C[C@@H]1CN([C@@H](C)CO)C(=O)Cc2cc(NC(=O)Nc3ccc(C(F)(F)F)cc3)ccc2O[C@@H]1CN(C)S(=O)(=O)c1ccc(Cl)cc1	?	?	i	-2	45	?
CN(C(=O)c1cccc(NC(=O)Cc2ccc(NC(=O)C3CCN(C(=O)CCc4ccccc4)CC3)cc2)c1)C1CCC1	-22%	i	i	0	0	-2%
O=C(OCc1cn(Cc2ccccc2C(F)(F)F)nn1)N1CCOCC1	/	/	/	5	/	/
COc1ccc(C2C=C(c3ccccc3)Nc3nc(NS(=O)(=O)c4ccc(C)cc4)nn32)cc1 (stereo not drawn)	18µM*	i	i	0	/	-1%
O=C(CN1C(=O)NC2(CCCCC2)C1=O)Nc1ccc(F)cc1	-3%	i	i	5	5	-1%
CC(=O)c1cccc(NC(=O)Nc2cnn(Cc3ccc(Cl)cc3Cl)c2)c1	?	?	18µM*	3	-3	0%
O=S(=O)(NCCc1ccncc1)c1ccc(S(=O)(=O)N2CCCCCC2)cc1	/	i	18µM*	1	-25	9%
C=C1C(O)[C@@H]2O[C@]3(CC[C@H](/C=C/C(C)[C@@H]4CC(C)=CC5(O[C@H](C[C@@](C)(O)CO)CCC5O)O4)O3)CC[C@H]2O[C@@H]1C(O)CC(C)[C@H]1OC2(CCCCO2)CCC1C (stereo partly drawn)	?	0.021µM*	?	-2	-1	?
CC(C)(C)c1ccc2c(c1)OC(C(=O)N/N=C/c1ccc([N+](=O)[O-])o1)CO2 (stereo not drawn)	?	i	i	0	-98*	1%
O=C1C(=O)c2ccccc2C(O)=C1CC=C(Cl)Cl	24%	15µM*	3.7µM*	-13	4	-14%
c1ccc(-c2nc(-n3ccnc3)nc(-n3ccnc3)n2)cc1	?	i	?	-15	2	-20%
CN(C)c1ccc(/C=N\NC(=O)c2cccc(S(=O)(=O)N(C)C)c2)cc1	/	/	/	-4	/	/
COc1ccc(N(C)S(=O)(=O)c2cccc(C(=O)OCC(=O)c3c(N)n(C)c(=O)n(C)c3=O)c2)cc1	21µM*	/	/	0	-15	-12%

From PubChem
